According to PubChem BioAssay (NCI):
The panel holds about 83,000 compounds, 20% with a hit somewhere; the sample as a whole holds those more often.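 The test compound was applied at a single concentration to cells in 96-well plates for 48 hours, and percent growth was recorded.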 Values without a mark were called inactive. The source made the active and inactive calls. How the source made its calls: active means growth percent below 10; inactive means the rest.

Columns and labels:
Assay in all cases: NCI-60 one-dose screen, 48 h (100 = growth as untreated, 0 = no growth, -100 = all killed)
Details in all cases: 10 µM unless noted
SK-MEL-2 melanoma = system: SK-MEL-2 melanoma
EKVX NSCLC = system: EKVX NSCLC
SN12C renal = system: SN12C renal
UO-31 renal = system: UO-31 renal
TK-10 renal = system: TK-10 renal
ACHN renal = system: ACHN renal
CAKI-1 renal = system: CAKI-1 renal
A498 renal = system: A498 renal
CCRF-CEM leukemia = system: CCRF-CEM leukemia
MOLT-4 leukemia = system: MOLT-4 leukemia
SR leukemia = system: SR leukemia
RPMI-8226 leukemia = system: RPMI-8226 leukemia
OVCAR-8 ovarian = system: OVCAR-8 ovarian
OVCAR-5 ovarian = system: OVCAR-5 ovarian
OVCAR-4 ovarian = system: OVCAR-4 ovarian
SK-OV-3 ovarian = system: SK-OV-3 ovarian
IGROV1 ovarian = system: IGROV1 ovarian
OVCAR-3 ovarian = system: OVCAR-3 ovarian
HS 578T breast = system: HS 578T breast
NCI/ADR-RES ovarian = system: NCI/ADR-RES ovarian

SMILES	growth (SK-MEL-2 melanoma)	growth (EKVX NSCLC) [%]	growth (SN12C renal) [%]	growth (UO-31 renal) [%]	growth (TK-10 renal) [%]	growth (ACHN renal)	growth (CAKI-1 renal) [%]	growth (A498 renal)	growth (CCRF-CEM leukemia)	growth (MOLT-4 leukemia) [%]	growth (SR leukemia)	growth (RPMI-8226 leukemia)	growth (OVCAR-8 ovarian) [%]	growth (OVCAR-5 ovarian) [%]	growth (OVCAR-4 ovarian)	growth (SK-OV-3 ovarian)	growth (IGROV1 ovarian) [%]	growth (OVCAR-3 ovarian)	growth (HS 578T breast) [%]	growth (NCI/ADR-RES ovarian)
COc1cccc(C2C(C#N)=C(N)Oc3cc4c(cc32)OCO4)c1 (centres undefined)	64.7%	47.9	23.8	39.3	80	29.3%	52.4	1.43% (active)	17.4%	19.4	17.8%	23.8%	24.9	31.1	40.5%	0.748% (active)	21.6	-38.6% (active)	27.8	5.77% (active)
O=C1C(Cl)=C(Nc2cccc3ccccc23)C(=O)c2ccccc21	79.1%	74.4	80.1	58.5	95.4	68.2%	25.4	77.5%	65.4%	64.9	51%	17.8%	71.5	134	58.6%	99.1%	58.8	39%	87.9	81.2%
COc1ccc(-c2cc(C(=O)Nc3ccc(Br)cc3)nc3[nH]c(=O)sc23)cc1	-5.01% (active)	37.2	20.4	28.6	19.9	54.8%	34.6	-2.87% (active)	29.8%	27.8	65.1%	14.2%	43.1	84.9	34.2%	26.7%	25.2	36.9%	41.6	40.7%
S=C(Cc1ccccc1)N1CCN(c2ccccc2Cl)CC1	99.7%	94.5	107	82.4	116	108%	85.2	90.7%	89.1%	82.1	70.3%	95.1%	99.1	97.6	105%	101%	110	106%	97.3	96.7%
CC(=O)O[C@H]1CC[C@]2(C)[C@H]3CC=C4[C@@H]5CC(C)(C)CC[C@]5(C(=O)OCC(COC(=O)C(Cl)Cl)(COC(=O)C(Cl)Cl)NC(=O)C(Cl)Cl)CC[C@@]4(C)[C@]3(C)CC[C@H]2C1(C)C	77.7%	65	71.8	62.5	78.1	62.4%	63	93.2%	64.8%	44.9	60.3%	33.5%	68.5	86.1	67.6%	86.1%	89.5	67%	83.9	78%
COc1ccc(Cl)cc1Nc1nc(C(F)(F)F)ccc1C(=O)NN	11.7%	27.9	35.7	33.6	26.1	6.99% (active)	20.5	75.3%	-76.5% (active)	24.5	1.9% (active)	4.71% (active)	18.9	40.6	-4.08% (active)	8.79% (active)	30.3	33.6%	–	9.26% (active)
CC(=O)Cc1ccccn1	102%	97.7	111	88.5	109	99.5%	88	107%	99.5%	102	108%	103%	110	110	106%	119%	107	105%	107	108%
Clc1ccc(Cl)c(N=Cc2ccc3c(c2)OCO3)c1	109%	98.8	105	86.6	107	114%	94.6	91.6%	106%	106	114%	99.9%	97.8	103	108%	105%	114	115%	109	106%
